VDR inhibitor = vitamin D3 receptor (human) inhibition; P11473; VDR-SRC2-3 peptide fluorescence polarization, 2 h; Potency, µM, for inactives: max response, negative = inhibition, most hits filed as inhibitors; 400,000 tested, 0.93% active; note: potency is the fitted concentration of half-maximal effect; % is set by controls: 0 for no effect and ±100 for the full control effect
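Measured by FP: displacement of SRC2-3 coactivator peptide from VDR by library compounds, following a two-hour ambient incubation.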
TSHR antag = blocks TSH signaling through the human TSH receptor; TSHR-expressing cells, TSH-stimulated cAMP HTRF, 2 h; active compounds read low; 330,000 tested, 0.2% active; activity change, negative = inhibition, % at 11.5 µM; P16473;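 active = activity change below a set negative limit, meaning inhibition stronger than a set level, cut at about -70% in these data; inconclusive = activity change between two set negative limits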; note: % is set by controls: 0 for no effect and ±100 for the full control effect
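TSHR-expressing cells were treated with compounds, then stimulated with TSH at EC80 (4nM final) for 2 hours at 37 deg C. Cellular cAMP was measured by HTRF competition between lysate cAMP and cAMP-d2 for a cryptate-labelled anti-cAMP antibody.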
Vif-A3G inh = Vif-A3G binding inhibition | AID 602310 | Potency, µM (highest dose often 46.1 µM), for inactives: at the highest dose activity, negative = active, actives largely listed as inhibitors | HeLa A3G-eYFP + Vif (tagged APOBEC3G with the HIV-1 protein that degrades it), YFP fluorescence, overnight | 410,000 tested, 0.076% active; note: potency is the fitted concentration of half-maximal effect; % is set by controls: 0 for no effect and ±100 for the full control effect; nearly all actives have a fitted effect of over 60% in size
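Read-out is eYFP fluorescence (Ex 488/Em 500-530) from Vif-expressing HeLa A3G-eYFP cells; more signal means A3G escaped Vif-mediated degradation. Cells plated overnight, compound pinned in, incubated overnight at 37 deg C.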
PLK1 PBD block = PLK1 (human) polo-box domain binding inhibition; P53350; Plk1 PBD binding of FITC phosphopeptide, fluorescence polarization; Potency, µM, inactives show max response, negative = inhibition, usual class: inhibitors; 360,000 tested, 2.8% active; AID 720504; note: potency is the fitted concentration of half-maximal effect; series mostly up to about 57 µM; % is set by controls: 0 for no effect and ±100 for the full control effect; nearly all actives have a fitted effect of over 65% in size
Target sequence (P53350 whole entry, looked up, the tested form may be a part): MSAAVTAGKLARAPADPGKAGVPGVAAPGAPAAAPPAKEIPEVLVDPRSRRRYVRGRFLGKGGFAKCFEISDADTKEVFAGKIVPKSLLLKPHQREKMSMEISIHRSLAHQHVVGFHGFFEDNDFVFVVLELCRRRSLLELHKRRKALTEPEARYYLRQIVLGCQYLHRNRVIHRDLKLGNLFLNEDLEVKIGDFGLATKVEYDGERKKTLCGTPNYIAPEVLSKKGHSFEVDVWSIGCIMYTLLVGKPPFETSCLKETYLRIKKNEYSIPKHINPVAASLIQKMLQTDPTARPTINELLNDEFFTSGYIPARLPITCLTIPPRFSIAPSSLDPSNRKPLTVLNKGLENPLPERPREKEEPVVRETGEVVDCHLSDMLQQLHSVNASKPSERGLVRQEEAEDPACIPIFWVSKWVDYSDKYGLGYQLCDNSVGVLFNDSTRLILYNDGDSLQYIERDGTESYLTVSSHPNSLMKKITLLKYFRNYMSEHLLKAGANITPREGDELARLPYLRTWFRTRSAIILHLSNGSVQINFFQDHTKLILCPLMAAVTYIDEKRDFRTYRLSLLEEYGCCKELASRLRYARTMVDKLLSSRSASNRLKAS
Vif-A3F inh = blocks the Vif interaction with APOBEC3F. 390,000 tested, 0.2% active. HeLa A3F-eYFP + Vif (tagged APOBEC3F with the HIV-1 protein that degrades it), YFP fluorescence increase. Potency, µM (highest dose often 46.1 µM), without a hit: at the highest dose activity, negative = active; note: potency is the fitted concentration of half-maximal effect; % of control where 0% means no effect; nearly all actives have a fitted effect of over 65% in size
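HeLa cells stably expressing Vif plus C-terminally eYFP-tagged A3F were seeded, incubated overnight at 37 deg C, dosed with compound, incubated overnight again at 37 deg C. Yellow fluorescence (Ex 488/Em 500-530) reported blocked Vif-mediated A3F-eYFP degradation.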
An asterisk follows results filed as active; ? = inconclusive; nt = no result shown; ! = repeats disagree. Shown are actives, neighbours in structure and some others; about 3.1% of the full set was active somewhere. Unless noted, calls come from the whole dose curve; as a rule, active = well fitted curve in the direction sought with a large enough effect; inconclusive = small, poorly fitted or top-dose-only effect, or another doubt; inactive = no such curve, though single readings can be large; an effect the other way counts as inactive or inconclusive.

SMILES	VDR inhibitor	TSHR antag	Vif-A3G inh	PLK1 PBD block	Vif-A3F inh
N#Cc1ccccc1OCc1cn(CC(=O)c2ccc(O)cc2)nn1	?	nt	2%	24µM*	2%
CC(=O)Nc1ccc(C2=NN(C)C(=NCc3ccccc3)SC2)cc1	-16%	-10	0%	30µM*	1%
Cc1c(C(=O)O)[nH]c2ccc([N+](=O)[O-])cc12	-6%	-16	-1%	?	-2%
CC(C)(C)c1csc(NC(=O)Cn2cnc3ccccc3c2=O)n1	?	-8	-3%	13µM*	-3%
Cc1ccc(C)c(N2CCN(C(=O)c3ccc4nc(-c5ccco5)c(-c5ccco5)nc4c3)CC2)c1	-19%	11	3%	6µM*	1%
O=[N+]([O-])c1ccc(N/N=C/C=C/c2ccco2)cc1	-10%	nt	?	19%	11µM*
O=C(NC(=S)N1CCN(C/C=C/c2ccccc2)CC1)c1ccco1	-15%	-1	0%	-8%	-10%
CN(C)C=Nc1nonc1-c1ccccc1	4%	4	0%	-2%	-21%
Cc1ccccc1OCC(=O)NCC(=O)OCC(=O)c1ccc2c(c1)CCCC2	-4%	nt	1%	nt	nt
Cc1ccc(C(C2C(=O)CC(C)(C)CC2=O)C2C(=O)CC(C)(C)CC2=O)s1	40µM*	-6	-10%	2.7µM*	nt
Clc1ccc(OCCCCSc2ncccn2)cc1	-14%	-9	-1%	30µM*	-2%
O=C1c2cccc3c([N+](=O)[O-])ccc(c23)C(=O)N1c1ccc(Cl)cn1	-6%	-89*	8%	?	?
CC[C@H]1[C@@H]2C=C[C@@H]3[C@H]4C/C=C\C(=O)NCCC[C@@H]5NC(=O)C(=C5O)C(=O)CC[C@@H]4C[C@@H]3[C@H]2C[C@H]1C	40µM*	nt	nt	nt	nt
COc1ccc(NC(=O)CN(C)C(=O)c2ccc(=O)[nH]c2)cc1	15%	11	-1%	9%	1%
CCCN1CCN(C(=S)Nc2ccc(S(N)(=O)=O)cc2)CC1	-10%	-2	2%	-24%	1%
CCCCCSc1nc2c(c(=O)[nH]c(=O)n2C)n1CC	?	nt	5%	21µM*	7%
O=C1CC(=O)CC(c2ccccc2)C1	?	0	-5%	-3%	5%
COc1ccc2cc(C(=O)NCc3ccco3)c(=O)oc2c1	-3%	-3	2%	-12%	-10%
Fc1ccc(-c2onc3ccc(C4OCCO4)cc23)cc1	15%	2	-1%	-12%	4%
NS(=O)(=O)c1ccc(NC(=S)N2CCN(Cc3ccc4c(c3)OCO4)CC2)cc1	-1%	-5	2%	12µM*	0%
COc1cc(/C=C2/C(=N)N3C(=NC2=O)SN=C3S(C)(=O)=O)ccc1OS(=O)(=O)c1ccc(C)cc1	?	-8	-24%	27µM*	?
O=C(CCc1ccccc1)NNC(=S)NC(=O)c1ccccc1	-14%	4	0%	27µM*	0%
CCC(=O)Nc1ccc(Cl)c(NC(=S)NC(=O)c2ccco2)c1	-4%	-6	-5%	27µM*	-4%
Nc1ccc(N2CCCCC2)cc1N1CCCCC1	-4%	-10	-18%	-8%	?
Cc1ccc(NC(=O)CCS(=O)(=O)c2ccc(Br)s2)c(Br)c1	-8%	nt	-3%	nt	-8%
O=C(Nc1ccccc1)Nc1cccc(C(F)(F)F)c1	9%	-14	-1%	-6%	4%

Source: PubChem (National Center for Advancing Translational Sciences (NCATS))
